From PubChem BioAssay
Active and inactive are the calls of the source. No rule for the calls is given here.

Tests used:
[1] = tested on: Botulinum neurotoxin type F light chain protease (Clostridium botulinum); assay: Botulinum neurotoxin type F light chain protease inhibition, multiplex microsphere flow cytometry, validation set (AID 588459); conditions: multiplex microsphere protease substrate cleavage assay, at 10 µM, stronger effect = higher value
[2] = target: Botulinum neurotoxin type A (Clostridium botulinum) (UniProt P0DPI0); assay: BoNT/A light chain protease inhibitors, biochemical, multiplex microsphere flow cytometry, validation set (AID 588460); conditions: at 10 µM, stronger effect = higher value
[3] = target: Lethal factor (Bacillus anthracis) (UniProt P15917); assay: Lethal factor protease inhibitors, Bacillus anthracis, multiplex microsphere cleavage assay, validation set (AID 588461); conditions: flow cytometry, at 10 µM, stronger effect = higher value

Measured: inhibition

Cn1c(=O)[nH]c(=O)c2c1ncn2CCN1CCOCC1
inactive: [1] 3.5% | [2] -1.5% | [3] -2.5%

COc1ccc([C@H]2[C@H](C(=O)OC(C)(C)C)N3N=Cc4ccccc4C3C23C(=O)c2ccccc2C3=O)cc1OC (stereo not given in full)
inactive: [1] -0.2% | [2] 0.5% | [3] -5.5%

O=C(CN1CCN(Cc2ccccc2)CC1)N1CCCc2c1c(=O)oc1ccc(O)cc21
inactive: [1] 2% | [2] -1.5% | [3] -8.3%

CCN(Cc1ccncc1)Cc1nc(Cc2ccccc2Cl)no1
inactive: [1] -4.4% | [2] -0.8% | [3] -2.6%

Cn1c(=O)c2c(nc(SCCN3CCCCC3)n2C)n(C)c1=O
inactive: [1] -1.4% | [2] 0.2% | [3] -4.6%

CC1(C)Cc2ccccc2C(C(Cc2ccccc2)C(N)=O)=N1 (stereo not given)
inactive: [1] 0.5% | [2] 1.1% | [3] -3.2%

N/C(=N\OC(=O)/C=C/c1ccccc1)c1ccc(Br)cc1
inactive: [1] -3.1% | [2] -0.1% | [3] 2.5%

Cn1cc(/C=C/C(=O)c2ccccc2)c2ccccc21
inactive: [1] -4.2% | [2] -0.5% | [3] -5.4%

COc1cc(C2Nc3ccccc3C(=O)N2c2ccccc2)ccc1O (stereo not given)
inactive: [1] 0.9% | [2] 0% | [3] -4.4%

C/C(CCc1oc2ccc(Cl)cc2c1-c1ccc(C)o1)=N\O
inactive: [1] 1.6% | [2] -0.7% | [3] -3.2%

COc1ccc(CCNC(=O)CC(c2ccccc2)c2cccc(C)c2O)cc1OC (stereo not given)
inactive: [1] -0.9% | [2] -0.9% | [3] 0.1%

CCOC(=O)C(Cc1cc(C(C)=O)ccc1OC(C)C)C(=O)OCC
inactive: [1] 0.4% | [2] -0.1% | [3] -1.9%

CC12CCC(C(=O)NNc3ccccc3)(C(=O)C1=O)C2(C)C (stereo not given)
inactive: [1] 1.1% | [2] 0.4% | [3] -3.4%

O=c1cc(Cn2ccnc2)c2cc3c(cc2o1)CCC3
inactive: [1] 1.9% | [2] -1.1% | [3] -3.2%

COc1ccc(NC(=S)NCCc2c[nH]c3ccccc23)cc1
inactive: [1] -0.4% | [2] -0.9% | [3] 0.4%

CCOc1cc2oc(=O)c3c(c2cc1Cl)CCC3
inactive: [1] 3% | [2] -0.7% | [3] -2.7%

COc1ccc(CCn2c(C)nc3c(c(=O)c4ccccc4n3C)c2=O)cc1
inactive: [1] 3.4% | [2] 0.2% | [3] 5.5%

C[C@]12CC[C@@H]3c4ccc(O)cc4CC[C@H]3[C@@H]1CC[C@@H]2OC(=O)CCC(=O)O
inactive: [1] -0.1% | [2] -0.4% | [3] -10%

c1ccc(-c2ccc(C(c3ccccc3)n3ccnc3)cc2)cc1 (stereo not given)
inactive: [1] -0.7% | [2] -1.3% | [3] -1.4%

Cc1nc(C2CC(=O)OC23CCCCC3)cs1 (stereo not given)
inactive: [1] 0.3% | [2] -0.7% | [3] -10.4%

CC(=O)Nc1nc(CCC(C)C)cc2c1c(=O)oc1ccccc12
inactive: [1] 1.3% | [2] -0.1% | [3] -9.4%

COc1cc(C(=S)N(C)C)ccc1O
inactive: [1] -3.2% | [2] -0.9% | [3] -2%

c1cnc2c(c1)ccc1cccnc12
inactive: [1] -1.4% | [2] -5.9% | [3] -2.3%

O=C(O)c1ccc(-c2ccc(O)c(F)c2)cc1
inactive: [1] -6.5% | [2] -1.7% | [3] 0.4%

O=C(N/N=C\c1cc([N+](=O)[O-])ccc1N1CCOCC1)c1ccccn1
inactive: [1] -0.1% | [2] -1.3% | [3] 2.6%

NCCOc1ccccc1OCCN
inactive: [1] 1.6% | [2] -0.4% | [3] -4.4%

CS(=O)c1ccccc1O (stereo not given)
inactive: [1] 1.4% | [2] 0% | [3] -9.2%

CC1(C)NC(C(=O)O)Cc2c1[nH]c1ccccc21 (stereo not given)
inactive: [1] -1.6% | [2] 1% | [3] -2.8%

CC(=O)NS(=O)(=O)c1ccc(N)cc1
inactive: [1] 0.7% | [2] 1% | [3] 4.5%

Cc1ccc2c(c1)C(O)(C1COC(C)(C)CC1=O)C(=O)N2C (stereo not given)
inactive: [1] -1.1% | [2] 1.7% | [3] -0.8%

O=C1[C@@H]2CSCN2C(=O)CN1Cc1ccc(F)cc1
inactive: [1] 1.2% | [2] 0.7% | [3] 3.4%

O=C(O)c1ccc(OCCn2ccnc2)cc1
inactive: [1] 2.9% | [2] -0.2% | [3] -0.6%

C[C@H](NC(=O)NCCc1ccccc1)C(=O)O
inactive: [1] 0.5% | [2] -0.2% | [3] -0.6%

O=C(CNC(=O)OCc1ccccc1)Oc1cc2oc(=O)cc(-c3ccccc3)c2cc1Cl
inactive: [1] 2.7% | [2] 0.9% | [3] 11.5%

CC(C)c1ccccc1OCCNC(=S)NC(=O)c1cccnc1
inactive: [1] 4.3% | [2] 1.6% | [3] 2.6%

CCCCOc1ccc(CC(=O)NO)cc1
inactive: [1] -1.6% | [2] -0.2% | [3] 0.6%

COc1cc(C2C(C(C)=O)=C(O)C(=O)N2c2ccc(C)cc2)ccc1O (stereo not given)
inactive: [1] -1.4% | [2] 0.2% | [3] 0%

O=C(NC(=S)N1CCCCC1)c1cccnc1
inactive: [1] 1.2% | [2] 1% | [3] -4.6%

COc1cccc2c(=O)c3ccccc3oc12
inactive: [1] 12.6% | [2] 3.9% | [3] -4.2%

Cc1c(OC(=O)CNC(=O)OC(C)(C)C)ccc2c3c(c(=O)oc12)CCC3
inactive: [1] -2.7% | [2] -0.5% | [3] -2.2%

Cc1nonc1CN(C)C(=O)c1ccc(OC2CCN(Cc3ccccn3)CC2)cc1
inactive: [1] 0% | [2] -1.4% | [3] -0.2%

O=C(NCc1ccco1)/C(=C\C=C\c1ccccc1)NC(=O)c1ccccc1Br
inactive: [1] -0.5% | [2] 0% | [3] 1.6%

CCN(CC)C(=S)SSC(=S)N(CC)CC
inactive: [1] -3.2% | [2] -3.2% | [3] -10.6%

COc1ccc(NC(=O)CC2C(=O)N(C)C(=S)N2Cc2ccncc2)cc1 (stereo not given)
inactive: [1] -2.7% | [2] -1.6% | [3] -9.6%

CCC1(c2ccccc2)NC(=S)N(c2ccc(C)c(C)c2)N1 (stereo not given)
inactive: [1] 1% | [2] -0.8% | [3] -3%

CCn1cc(C(=O)O)c(=O)c2ccc(C)nc21
inactive: [1] 1.3% | [2] -1.5% | [3] -3.9%

O=C(/C=C/c1ccc2c(c1)OCCCO2)c1ccc2ccccc2c1O
inactive: [1] 1.8% | [2] 1.1% | [3] -5.5%

Cc1cccc(N2CCN(C(=S)c3ccccc3)CC2)c1
inactive: [1] 3.3% | [2] -1.9% | [3] -2.9%

CCOc1ccc2nc(N/C(N)=N/S(C)(=O)=O)nc(C)c2c1
inactive: [1] 2.1% | [2] -0.1% | [3] 2.4%

CCOC(=O)c1ccc(N2C(=O)C(CC(=O)NC)N(CCc3ccc(OC)c(OC)c3)C2=S)cc1 (stereo not given)
inactive: [1] -0.6% | [2] -0.4% | [3] -10.1%

O=C(CCCCCCCC(=O)c1ccccc1)c1ccccc1
inactive: [1] -2% | [2] -2.3% | [3] -9.8%

Cc1cccc(C(=O)c2cccc(C)c2)c1
inactive: [1] -4.8% | [2] -0.8% | [3] -11.4%

CCOC(=O)C1=C2c3ccc4ccccc4c3CC(C)(C)N2C(=O)C1=O
inactive: [1] 2.7% | [2] 1.7% | [3] -4.6%

COc1ccc([C@@H]2Sc3ccccc3N(CCN(C)C)C(=O)[C@@H]2OC(C)=O)cc1
inactive: [1] -1.7% | [2] 0.1% | [3] 1%

Cc1cccc(-c2ncc(CN3CCN(CC(C)C)C(CCO)C3)cn2)c1 (stereo not given)
inactive: [1] 2.6% | [2] 0.9% | [3] 0.4%

COc1ccc(Cc2nc(-c3ccc(Br)cc3)no2)cc1
inactive: [1] -0.7% | [2] -1.6% | [3] -5.8%

CC1(C)C(=O)OC(C(=O)c2ccc(Cl)cc2)C(C)(C)C1=O (stereo not given)
inactive: [1] 1.9% | [2] 1.3% | [3] -3.1%

C#CCN(C)Cc1ccccc1
inactive: [1] 2.5% | [2] -0.5% | [3] -2.8%

NC(=O)c1cccnc1
inactive: [1] 1.8% | [2] -0.2% | [3] 3%

CC(=O)OCC(=O)[C@H]1CC[C@H]2[C@@H]3CCC4=CC(=O)CC[C@]4(C)[C@H]3CC[C@]12C
inactive: [1] -5.8% | [2] -1.1% | [3] -5.7%

O=C(c1ccc(F)cc1)[C@@H]1[C@@H](C(=O)c2ccccc2)[C@@]2(C(=O)Nc3ccccc32)[C@H]2c3ccccc3C=CN12
inactive: [1] 4.8% | [2] 0.3% | [3] -3.6%

COc1ccc(-c2csc(-c3cccnc3)n2)cc1C
inactive: [1] -2% | [2] -1.6% | [3] -5.1%

O=C(CCSc1ccccc1)N1CCCC1
inactive: [1] 1.2% | [2] -0.9% | [3] -2.3%

COc1ccc(N2CCN(C(=S)NCc3ccccc3)CC2)cc1
inactive: [1] 2.4% | [2] -0.6% | [3] 2.2%

COCCn1c(SCCOc2ccccc2)nc2ccccc2c1=O
inactive: [1] 1.6% | [2] -0.3% | [3] -1.1%
